This is one part of the list. The source made the active and inactive calls.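 How the source made its calls: active means activation of at least 7% in one or more replicates; inactive means the rest.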

A short description of the assay: activation of alpha-dystroglycan glycosylation – single concentration, Pro5-aDG cells, confirmation (AID 651671).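 Further: cells exposed to compound for two days before detection; 0% = DMSO-treated Pro5 cells and 100% = DMSO-treated B10-LARGE cells.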 Conditions: alpha-DG glycosylation, IIH6 AlphaLISA, stronger effect = higher value, screened at 10 µM (by protocol), scaled to LARGE-overexpressing B10 cells as 100%.
In the case of `CC(C)c1cc(Cn2c3ccccc3c(=O)n2C(C)Cn2cc(C3CC3)nn2)on1` (configuration not stated), the activation is 0.475% (inactive).
On to `CC(=O)Oc1cccc(N2C(=O)C3CC=C(Cl)CC3C2=O)c1` (configuration not stated), for which the activation was 0.562% (inactive).
Turning to `COc1ccc(NC(=O)CSc2nnc(-c3ccccc3F)n2C2CC2)cc1S(N)(=O)=O`, the activation was -0.758% (inactive).
The result for `COc1ccccc1C1SCCN1C(=O)c1ccc([N+](=O)[O-])cc1` (configuration not stated) reads -0.592% (inactive).
As for `CCc1ccccc1S(=O)(=O)Cc1ccc(C(=O)NCCc2ccccc2)o1`, the figure is -0.875% (inactive).
As for `CCOC(=O)C1(CCOC)CCN(Cc2cc3ccccc3s2)CC1`, the figure is -0.438% (inactive); as for `CN(C)CCCNC(=O)/C=C/c1ccc(OCc2c(F)cccc2Cl)cc1`, 8.53% (active); as for `CCOc1ccc(OCC(=O)Nc2c3c(nn2C(C)(C)C)CS(=O)(=O)C3)cc1`, 0.637% (inactive).
Take `CC(C)OC(=O)CN1C(=O)C(=O)c2ccccc21`: the activation is 8.05% (active).
As for `COc1cccc(C(=O)Nc2nnc(S(=O)(=O)N3CCCCC3)s2)c1`, the figure is -0.562% (inactive).
As for `O=C(c1ccc(N2CCCC2=O)cc1)N1CCN(c2ccc(C(F)(F)F)cc2[N+](=O)[O-])CC1`, the activation is 1.5% (inactive).
`CN1CCN(S(=O)(=O)c2cccc(C(=O)Nc3sccc3C#N)c2)CC1`: the activation is 42% (active).
As for `COc1ccccc1N1CCN(C(=O)c2cc(-c3ccc(Br)cc3)on2)CC1`, the figure is -0.683% (inactive); as for `O=C(NC(c1ccc(-c2ccccc2)cc1)c1cnccn1)C1CCN(CCOc2ccc(Cl)cc2Cl)CC1` (configuration not stated), 3.11% (inactive).
Consider `CN(Cc1ccccc1)CC(O)COc1ccc(CNCc2cc3ccccc3s2)cc1` (configuration not stated), for which the activation is 0.15% (inactive).
The result for `Cc1cccc(CN2CCC(CNC(=O)Nc3ccc(F)c(Cl)c3)CC2)c1` reads 11% (active); that for `Nc1scc[n+]1Cc1cccc2cccnc12`, -0.533% (inactive); that for `OC[C@@H]1CN(Cc2ccc(-c3ccccc3)cc2)C[C@H](n2cnc3c(NC4CCCC4)ncnc32)O1`, 4.21% (inactive).
For the compound `Cc1ccc(NC(=O)c2ccc(Oc3ncccn3)cc2)cc1`, the activation is -0.983% (inactive).
As for `Cc1ccc(NC(=O)CN(C)CC(=O)Nc2cccc(F)c2)cc1[N+](=O)[O-]`, the activation is 1.48% (inactive).
On to `CCn1cc(CN2CCC(C(=O)Nc3cccc(-c4cccc(Cl)c4)c3)CC2)c(C)n1`, for which the activation was 9.24% (active).
As for `CC(C)C(=O)NCC(c1cccs1)S(=O)(=O)c1ccc(F)cc1` (configuration not stated), the figure is 0.3% (inactive); as for `Cc1cc(C)c2[nH]c(=O)c(CN(Cc3ccccc3)C(=S)NCCCN(C)C)cc2c1`, 1.74% (inactive).
As for `CCCn1c(=N)n(CC(=O)c2ccc(Cl)c(Cl)c2)c2ccccc21`, the figure is 11% (active); as for `O=c1ccc2cc(S(=O)(=O)N3CCN(c4ccccc4)CC3)ccc2o1`, -0.742% (inactive); as for `COc1cc(CNCCN(C)C)ccc1OCc1c(F)cccc1Cl`, 6.71% (active).
For the compound `CCOc1ccccc1Nc1nnc(SCC(=O)NCC2CCCO2)s1` (configuration not stated), the activation is 0.625% (inactive).

Values taken from PubChem BioAssay AID651671 (Sanford-Burnham Center for Chemical Genomics, 2012).
